Experimental data as given in PubChem BioAssay (Tox21).
A number with no mark means an inactive call. Records with an inconclusive call do not appear. Where a call stands in place of a potency, no number is given. Calls of active or inactive are those of the source. Unless noted, calls follow the shape of the full dose curve.

Experiments:
[1] = qHTS assay to identify small molecule agonists of the sonic hedgehog signaling (Shh) pathway (AID 1259368);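 also: NIH/3T3-derived 3T3Gli1-Luc cells carrying a stable Gli1-driven firefly luciferase reporter; series mostly up to about 92 µM; nearly all actives have a fitted effect of over 15% in size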
How it was run: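 Steps: seed 3T3 Gli1-Luc cells, incubate 4 hr at 37 C, pin-transfer compounds in DMSO alongside a positive control, incubate 24 hr, add luciferase detection reagent, wait 30 min at room temperature, read luminescence.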

[2] = qHTS assay to identify small molecule antagonists of the sonic hedgehog signaling (Shh) pathway (AID 1259369); also: nearly all actives have a fitted effect of over 45% in size; also: potency is read from the fitted curve at half-maximal effect
How it was run: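 Inhibition of Shh signalling is measured as reduced Gli1-response-element firefly luciferase output in an NIH/3T3-derived stable reporter clone stimulated with conditioned medium for 24hr.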

[3] = target: Estrogen receptor beta (Homo sapiens) (UniProt Q92731); experiment: qHTS assay to identify small molecule agonists of the estrogen receptor beta (ER-beta) signaling pathway (AID 1259377; active = well fitted activation curve with a large enough effect in the signal ratio in the repeat runs, not every such curve was filed as active; the % refers to the signal ratio)
Sequence of Estrogen receptor beta (Homo sapiens) (Q92731 whole entry, looked up): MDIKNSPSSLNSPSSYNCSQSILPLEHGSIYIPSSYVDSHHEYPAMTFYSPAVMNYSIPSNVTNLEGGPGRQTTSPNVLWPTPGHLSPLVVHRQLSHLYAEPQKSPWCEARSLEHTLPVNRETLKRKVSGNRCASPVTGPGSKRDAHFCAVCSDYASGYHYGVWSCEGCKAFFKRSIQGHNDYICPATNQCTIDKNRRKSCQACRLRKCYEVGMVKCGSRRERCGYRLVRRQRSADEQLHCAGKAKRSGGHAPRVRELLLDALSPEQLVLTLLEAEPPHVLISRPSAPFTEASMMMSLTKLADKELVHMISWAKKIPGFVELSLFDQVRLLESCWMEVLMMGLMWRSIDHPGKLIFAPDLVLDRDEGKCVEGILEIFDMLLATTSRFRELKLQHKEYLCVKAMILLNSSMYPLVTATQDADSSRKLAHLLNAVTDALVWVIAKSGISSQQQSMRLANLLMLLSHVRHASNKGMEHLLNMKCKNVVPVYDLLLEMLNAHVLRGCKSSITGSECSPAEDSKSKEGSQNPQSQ
How it was run: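 ER-beta-UAS-bla HEK293T (GripTite) cells carrying a UAS-driven beta-lactamase reporter, in medium with 2% charcoal-stripped FBS, were exposed to compounds for 16 hr at 37C; LiveBLAzer B/G FRET substrate was then added and fluorescence read after 2 hours at room temperature.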

[4] = target: Estrogen receptor beta (Homo sapiens) (UniProt Q92731); experiment: qHTS assay to identify small molecule antagonists of the estrogen receptor beta (ER-beta) signaling pathway (AID 1259378; active = well fitted inhibition curve with a large enough effect in the signal ratio in the repeat runs, not every such curve was filed as active; the % refers to the signal ratio)
How it was run: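 ER-beta-UAS-bla HEK293T (GripTite) cells in 2% charcoal-stripped FBS medium were preincubated 6 hr at 37C, dosed with compound, then stimulated with 1 nM E2 (final) for 16 hr; beta-lactamase reporter read by B/G FRET fluorescence after 2 hr substrate loading.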

[5] = qHTS assay to identify small molecule agonists of the androgen receptor (AR) signaling pathway in the presence of an antagonist - cell viability counter screen (AID 1259379; active = well fitted curve in the direction sought with a large enough effect in the repeat runs; an effect the other way counts as inactive or inconclusive;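 also: MDA-kb2 human breast cancer cells carrying an MMTV luciferase reporter; series mostly up to about 92 µM; nearly all actives have a fitted effect of over 25% in size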)
How it was run: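 Fluorescence from CellTiter-Fluor, added after 15 hr and read 1 hr later, gave cell viability. Cells were MDA-kb2 exposed to compounds (15 concentrations) in the presence of 3.0uM nilutamide at 37C, 0% CO2.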

[6] = qHTS assay to identify small molecule agonists of the estrogen receptor beta (ER-beta) signaling pathway - cell viability counter screen (AID 1259380; active = well fitted curve in the direction sought with a large enough effect in the repeat runs; an effect the other way counts as inactive or inconclusive; also: nearly all actives have a fitted effect of over 30% in size)
How it was run: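 Same-well viability counter screen. Cells: ER-beta-UAS-bla HEK293T, plated 6 hr before compound, in 2% charcoal-stripped FBS. Compound exposure 16 hr, 37C; viability by CellTiter-Glo luminescence after 30 min at room temperature.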

[7] = qHTS assay to identify small molecule agonists or antagonists of the thyroid stimulating hormone receptor (TSHR) signaling pathway - wild type cell line counter screen (AID 1259384)
How it was run: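 Wild-type HEK293 cells were plated 18 h at 37 C/5% CO2, pin-dosed with compound plus Ro20-1724 medium, held 30 min at room temperature, then given cAMP-d2 and anti-cAMP-cryptate; fluorescence was read after 1 h. Fifteen concentrations, triplicate.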

[8] = target: Thyrotropin receptor (Homo sapiens) (UniProt P16473); experiment: qHTS assay to identify small molecule antagonists of the thyroid stimulating hormone receptor (TSHR) signaling pathway (AID 1259385); also: nearly all actives have a fitted effect of over 20% in size
Sequence of Thyrotropin receptor (Homo sapiens) (P16473 whole entry, looked up): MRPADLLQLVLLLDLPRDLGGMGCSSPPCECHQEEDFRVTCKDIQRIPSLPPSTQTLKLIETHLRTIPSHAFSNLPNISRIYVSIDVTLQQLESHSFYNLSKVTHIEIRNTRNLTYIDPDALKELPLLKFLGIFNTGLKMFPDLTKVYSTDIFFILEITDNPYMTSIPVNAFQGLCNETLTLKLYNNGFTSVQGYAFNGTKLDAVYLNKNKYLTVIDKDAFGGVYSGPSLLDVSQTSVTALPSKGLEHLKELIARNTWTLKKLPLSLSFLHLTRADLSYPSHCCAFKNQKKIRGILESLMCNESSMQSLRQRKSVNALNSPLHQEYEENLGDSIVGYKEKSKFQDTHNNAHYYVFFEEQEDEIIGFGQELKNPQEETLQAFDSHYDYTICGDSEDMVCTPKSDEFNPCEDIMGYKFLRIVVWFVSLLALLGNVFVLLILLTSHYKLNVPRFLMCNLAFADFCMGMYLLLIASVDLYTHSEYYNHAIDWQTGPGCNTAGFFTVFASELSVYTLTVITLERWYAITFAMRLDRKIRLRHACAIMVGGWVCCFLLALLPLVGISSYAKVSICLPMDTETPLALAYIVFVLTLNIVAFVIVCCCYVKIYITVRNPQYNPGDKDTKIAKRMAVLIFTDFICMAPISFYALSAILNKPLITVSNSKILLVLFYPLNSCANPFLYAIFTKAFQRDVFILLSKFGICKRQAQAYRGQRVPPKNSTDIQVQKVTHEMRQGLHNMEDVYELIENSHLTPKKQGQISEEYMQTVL
How it was run: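 TSHR-HEK293 cells were plated and held 18 h at 37C/5% CO2, then given compound plus Ro20-1724 and stimulated with TSH at 1.5 ng/mL final. After 30 min at room temperature, cAMP was detected with cAMP-d2/anti-cAMP-cryptate (1 h) by fluorescence.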

[9] = qHTS assay to identify small molecule agonists of the estrogen receptor alpha (ER-alpha) signaling pathway in the presence of an antagonist - cell viability counter screen (AID 1259386; active = well fitted curve in the direction sought with a large enough effect in the repeat runs; an effect the other way counts as inactive or inconclusive;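 also: series mostly up to about 92 µM; cells exposed to compounds for 22 h at 37 °C before the viability read; nearly all actives have a fitted effect of over 30% in size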)
How it was run: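 Cells are starved of estrogens for 5 days in charcoal-stripped serum, seeded for 24hr and co-treated with ICI-182,780 (10.0nM final) and test compounds. After 22hr at 37C, viability is read as CellTiter-Fluor fluorescence.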

[10] = qHTS assay to identify small molecule antagonists of the progesterone receptor (PR) signaling pathway - cell viability counter screen (AID 1346798; active = well fitted curve in the direction sought with a large enough effect in the repeat runs; an effect the other way counts as inactive or inconclusive; also: series mostly up to about 92 µM; nearly all actives have a fitted effect of over 50% in size)
How it was run: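 PR-UAS-bla HEK293T cells in medium with 2% charcoal-stripped FBS were treated with compounds plus R5020 for 16 hr at 37C. Cell viability was then read by CellTiter-Glo luminescence after 30 min at room temperature in the same wells.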

[11] = qHTS assay to identify small molecule agonists of the progesterone receptor (PR) signaling pathway - cell viability counter screen (AID 1346799); also: nearly all actives have a fitted effect of over 45% in size; also: potency is read from the fitted curve at half-maximal effect
How it was run: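 PR-UAS-bla HEK293T cells, 3,000 per well in medium with 2% charcoal-stripped FBS, were preincubated 6 hr at 37C, then exposed to compounds for 16 hr; viability was read as CellTiter-Glo luminescence after 30 min at room temperature.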

[12] = qHTS assay to identify small molecule antagonists of the TGF-beta/Smad signaling pathway - cell viability counter screen (AID 1346824; active = well fitted curve in the direction sought with a large enough effect in the repeat runs; an effect the other way counts as inactive or inconclusive; also: nearly all actives have a fitted effect of over 50% in size)
How it was run: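 SBE-bla HEK 293T cells were plated overnight at 37 C, then given compounds in DMSO plus TGF-beta1 (added as 0.25 ng/mL solution) for 5 hr. After the bla read, CellTiter-Glo was added to the same wells and luminescence read after 30 min at room temperature.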

[13] = qHTS assay to identify small molecule agonists of the TGF-beta/Smad signaling pathway - cell viability counter screen (AID 1346829; active = well fitted curve in the direction sought with a large enough effect in the repeat runs; an effect the other way counts as inactive or inconclusive; also: top concentration of the series differs between compounds; nearly all actives have a fitted effect of over 45% in size)
How it was run: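 Compound-treated SBE-bla HEK 293T cells (5 hr, 37 C) were assessed for viability with CellTiter-Glo in parallel with the reporter read.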

[14] = qHTS assay to identify small molecule agonists of the TGF-beta/Smad signaling pathway (AID 1346859; active = well fitted activation curve with a large enough effect in the signal ratio in the repeat runs, not every such curve was filed as active; the % refers to the signal ratio; also: series mostly up to about 77 µM)
How it was run: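 HEK 293T cells stably carrying a beta-lactamase reporter driven by the Smad binding element were seeded overnight, exposed to DMSO-dissolved compounds for 5 hr at 37 C, 5% CO2, then loaded with FRET substrate for 2 hr at room temperature.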

[15] = target: Thyrotropin-releasing hormone receptor (Homo sapiens) (UniProt P34981); experiment: qHTS assay to identify small molecule antagonists of the thyrotropin-releasing hormone receptor (TRHR) signaling pathway (AID 1346877; active = well fitted inhibition curve with a large enough effect in the repeat runs, not every such curve was filed as active; also: series mostly up to about 51 µM)
Sequence of Thyrotropin-releasing hormone receptor (Homo sapiens) (P34981 whole entry, looked up): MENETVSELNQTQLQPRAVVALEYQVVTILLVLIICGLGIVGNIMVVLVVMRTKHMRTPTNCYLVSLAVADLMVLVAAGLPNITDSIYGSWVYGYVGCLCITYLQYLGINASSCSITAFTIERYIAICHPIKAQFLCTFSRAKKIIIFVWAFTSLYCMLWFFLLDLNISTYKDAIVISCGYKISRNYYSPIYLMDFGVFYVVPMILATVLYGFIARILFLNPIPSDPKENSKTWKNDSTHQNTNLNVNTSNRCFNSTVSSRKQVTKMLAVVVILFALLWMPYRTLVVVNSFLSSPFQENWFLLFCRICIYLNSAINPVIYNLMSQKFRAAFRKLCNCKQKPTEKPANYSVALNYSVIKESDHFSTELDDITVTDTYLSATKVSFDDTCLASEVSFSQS
How it was run: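 Cells (TRHR-HEK293) are plated and kept 18 h at 37 °C/5% CO2. A calcium-sensitive dye is added for 2 h, compound follows for 5 min at room temperature, and TRH is then given at 1 nM final.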

[16] = qHTS assay to identify small molecule antagonists of the estrogen receptor beta (ER-beta) signaling pathway - cell viability counter screen (AID 1259382; active = well fitted curve in the direction sought with a large enough effect in the repeat runs; an effect the other way counts as inactive or inconclusive; also: series mostly up to about 92 µM; nearly all actives have a fitted effect of over 55% in size)
How it was run: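 Following a 6 hr plating period, HEK293T cells carrying a UAS-driven beta-lactamase reporter under ER-beta control received compounds and 1nM E2 (final). After 16 hr at 37C and 2 hr substrate loading, CellTiter-Glo luminescence indicated viability.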

[17] = target: Progesterone receptor (Homo sapiens) (UniProt P06401); experiment: qHTS assay to identify small molecule agonists of the progesterone receptor (PR) signaling pathway (AID 1346784); also: nearly all actives have a fitted effect of over 30% in size
Sequence of Progesterone receptor (Homo sapiens) (P06401 whole entry, looked up): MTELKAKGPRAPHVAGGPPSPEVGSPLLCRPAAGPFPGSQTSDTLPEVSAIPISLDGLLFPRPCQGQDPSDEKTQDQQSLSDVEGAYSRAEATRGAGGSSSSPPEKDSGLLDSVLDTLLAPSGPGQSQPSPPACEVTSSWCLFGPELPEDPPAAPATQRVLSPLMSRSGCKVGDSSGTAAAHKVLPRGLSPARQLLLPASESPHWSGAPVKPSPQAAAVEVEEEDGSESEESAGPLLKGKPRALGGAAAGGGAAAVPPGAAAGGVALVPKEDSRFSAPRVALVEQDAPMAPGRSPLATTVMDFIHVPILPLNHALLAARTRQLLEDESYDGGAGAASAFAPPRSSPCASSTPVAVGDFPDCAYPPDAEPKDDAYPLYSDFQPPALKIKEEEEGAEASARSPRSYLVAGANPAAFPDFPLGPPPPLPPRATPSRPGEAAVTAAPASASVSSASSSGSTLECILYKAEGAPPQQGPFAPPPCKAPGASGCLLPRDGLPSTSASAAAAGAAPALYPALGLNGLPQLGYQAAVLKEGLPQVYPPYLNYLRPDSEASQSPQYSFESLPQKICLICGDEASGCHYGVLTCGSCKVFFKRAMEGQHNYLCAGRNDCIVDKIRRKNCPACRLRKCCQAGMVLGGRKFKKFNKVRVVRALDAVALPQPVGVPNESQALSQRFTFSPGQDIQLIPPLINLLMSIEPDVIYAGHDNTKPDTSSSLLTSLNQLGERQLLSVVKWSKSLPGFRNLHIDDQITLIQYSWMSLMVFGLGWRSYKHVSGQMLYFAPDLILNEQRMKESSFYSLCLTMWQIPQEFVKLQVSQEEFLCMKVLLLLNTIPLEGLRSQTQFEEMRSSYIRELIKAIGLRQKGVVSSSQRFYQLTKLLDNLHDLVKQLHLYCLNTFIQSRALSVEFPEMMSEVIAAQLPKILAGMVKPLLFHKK
How it was run: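 PR-UAS-bla HEK 293T cells carrying a UAS-driven beta-lactamase reporter were seeded in medium with 2% charcoal-stripped FBS, preincubated 6 hr at 37C, then exposed to compounds in DMSO for 16 hr; agonism was read by LiveBLAzer B/G FRET fluorescence.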

[18] = target: Progesterone receptor (Homo sapiens) (UniProt P06401); experiment: qHTS assay to identify small molecule antagonists of the progesterone receptor (PR) signaling pathway (AID 1346795; active = well fitted inhibition curve with a large enough effect in the signal ratio in the repeat runs, not every such curve was filed as active; the % refers to the signal ratio)
How it was run: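 PR-UAS-bla HEK293T cells carrying a UAS-driven beta-lactamase reporter were plated in medium with 2% charcoal-stripped FBS and rested 6 hr at 37C. Compounds were added with 1 nM R5020 (final) for 16 hr, then FRET substrate loaded 2 hr at room temperature.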

[19] = target: Estrogen receptor (Homo sapiens) (UniProt P03372); experiment: qHTS assay to identify small molecule agonists of the estrogen receptor alpha (ER-alpha) signaling pathway in the presence of an antagonist (AID 1259383); also: top concentration of the series differs between compounds; nearly all actives have a fitted effect of over 15% in size
Sequence of Estrogen receptor (Homo sapiens) (P03372 whole entry, looked up): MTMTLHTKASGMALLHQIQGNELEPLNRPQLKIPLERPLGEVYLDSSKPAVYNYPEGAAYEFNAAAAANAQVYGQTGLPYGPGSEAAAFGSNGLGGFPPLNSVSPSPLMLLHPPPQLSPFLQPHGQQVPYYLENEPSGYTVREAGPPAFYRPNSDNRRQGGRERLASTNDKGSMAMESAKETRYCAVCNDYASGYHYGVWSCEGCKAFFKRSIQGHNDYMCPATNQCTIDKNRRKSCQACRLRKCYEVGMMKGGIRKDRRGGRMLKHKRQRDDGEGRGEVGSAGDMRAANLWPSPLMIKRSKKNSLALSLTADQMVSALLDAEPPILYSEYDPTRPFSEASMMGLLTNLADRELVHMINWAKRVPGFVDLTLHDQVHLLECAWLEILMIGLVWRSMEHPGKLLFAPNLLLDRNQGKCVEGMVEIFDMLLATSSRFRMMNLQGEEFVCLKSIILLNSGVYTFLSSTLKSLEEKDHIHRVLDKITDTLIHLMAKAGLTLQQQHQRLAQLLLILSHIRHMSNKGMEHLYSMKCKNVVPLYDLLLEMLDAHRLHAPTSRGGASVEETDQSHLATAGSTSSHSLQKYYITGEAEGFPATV
How it was run: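 Cells are hormone-deprived for 5 days (charcoal-stripped FBS, no phenol red), plated for 24hr, spiked with 10.0nM ICI-182,780, then dosed at 15 concentrations. After 22hr at 37C, ONE-Glo luminescence reports ERE-luciferase activity.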

Compound	Potency [1]	Potency [2]	outcome [3]	Potency [4]	Potency [5]	Potency [6]	outcome [7]	Potency [8]	outcome [9]	Potency [10]	Potency [11]	outcome [12]	outcome [13]	outcome [14]	outcome [15]	Potency [16]	Potency [17]	Potency [18]	Potency [19]
OC[C@H]1O[C@@H]2O[C@H]3[C@H](O)[C@@H](O)[C@@H](O[C@H]4[C@H](O)[C@@H](O)[C@@H](O[C@H]5[C@H](O)[C@@H](O)[C@@H](O[C@H]6[C@H](O)[C@@H](O)[C@@H](O[C@H]7[C@H](O)[C@@H](O)[C@@H](O[C@H]8[C@H](O)[C@@H](O)[C@@H](O[C@H]9[C@H](O)[C@@H](O)[C@@H](O[C@H]1[C@H](O)[C@H]2O)O[C@@H]9CO)O[C@@H]8CO)O[C@@H]7CO)O[C@@H]6CO)O[C@@H]5CO)O[C@@H]4CO)O[C@@H]3CO	inactive	inactive	inactive	inactive	inactive	inactive	inactive	inactive	inactive	inactive	inactive	inactive	inactive	inactive	inactive	–	–	–	–
NS(=O)(=O)c1cc(C2(O)NC(=O)c3ccccc32)ccc1Cl (stereo not drawn)	inactive	inactive	inactive	inactive	inactive	–	inactive	inactive	inactive	inactive	inactive	inactive	inactive	inactive	inactive	inactive	inactive	–	–
COc1ccc(COC=O)cc1	inactive	inactive	inactive	inactive	inactive	inactive	inactive	inactive	inactive	–	inactive	–	inactive	inactive	inactive	–	inactive	inactive	–
CN(C)C(=O)Nc1ccccc1	inactive	inactive	inactive	inactive	inactive	inactive	inactive	inactive	inactive	–	inactive	–	inactive	inactive	inactive	inactive	inactive	inactive	–
CCCCCCC(CCCCCCCCCCC(=O)OCC(COC(C)=O)OC(C)=O)OC(C)=O (stereo not drawn)	inactive	1.06 µM (active)	inactive	inactive	inactive	–	inactive	inactive	inactive	inactive	inactive	inactive	inactive	inactive	inactive	–	inactive	inactive	–
CC(C)(C)C(=O)/C=C/c1ccc(Cl)cc1	inactive	inactive	inactive	inactive	inactive	–	inactive	inactive	inactive	inactive	inactive	inactive	inactive	inactive	inactive	inactive	inactive	inactive	–
O=C(O)C(O)[C@H](O)[C@@H](O)[C@H](O)[C@H](O)CO (stereo partly drawn)	inactive	inactive	inactive	inactive	inactive	–	inactive	inactive	inactive	–	49.1 µM (active)	inactive	inactive	inactive	–	–	–	inactive	inactive
C1=C\CC/C=C\CC/C=C\CC/1	inactive	inactive	inactive	inactive	inactive	inactive	–	–	inactive	inactive	inactive	inactive	inactive	inactive	–	inactive	inactive	inactive	–
CC(O)CN(CCCN(C)C)CCCN(C)C (stereo not drawn)	inactive	inactive	inactive	inactive	inactive	–	–	–	inactive	inactive	inactive	–	inactive	inactive	inactive	inactive	inactive	inactive	–
C=C(C)C(=O)NCCCN(C)C	inactive	inactive	inactive	inactive	inactive	inactive	–	–	inactive	inactive	inactive	inactive	inactive	inactive	inactive	–	inactive	inactive	–
CCCCCCCCCCCCCCCCCCOCC(O)CO (stereo not drawn)	inactive	inactive	inactive	inactive	inactive	–	inactive	inactive	–	inactive	inactive	inactive	inactive	inactive	–	inactive	inactive	inactive	inactive
CCCCCC[C@@H](CCC)C(=O)O	inactive	inactive	inactive	inactive	inactive	–	inactive	inactive	inactive	–	–	inactive	inactive	inactive	inactive	–	inactive	inactive	inactive
CO[Si](OC)(OC)OC	inactive	inactive	inactive	inactive	inactive	inactive	inactive	inactive	inactive	inactive	inactive	inactive	inactive	inactive	inactive	–	inactive	inactive	–
O=C(O)/C=C/c1ccc(/C=C/C(=O)O)cc1	inactive	inactive	inactive	inactive	inactive	inactive	–	–	inactive	–	–	inactive	inactive	inactive	inactive	inactive	inactive	inactive	–
CC1=CC(=O)CCC1	inactive	inactive	inactive	inactive	inactive	inactive	inactive	inactive	inactive	inactive	inactive	inactive	inactive	inactive	inactive	–	inactive	inactive	–
COC(=O)c1ccc(C(=O)OC)c(C(=O)OC)c1	inactive	inactive	inactive	inactive	inactive	–	inactive	inactive	inactive	inactive	inactive	inactive	inactive	inactive	–	inactive	inactive	–	inactive
